Results on 40 compounds are retold here after PubChem BioAssay (NCATS).

Molecules are shown by their SMILES. Records with an inconclusive call do not appear. The source made the active and inactive calls. Calls follow the shape of the dose curve; as a rule, active = well fitted inhibition curve with a large enough effect; inconclusive = small, poorly fitted or top-dose-only effect; inactive = flat fitted curve, though single readings scatter. Positions of bridges follow the written chain, without caps; N, C: chain ends. Non-standard residues stand in square brackets, D forms with d. Residues, ends and D or L forms follow the SMILES beside them. ξ: configuration not given here. *: point of attachment. Octanoyl(6-Me) = CCC(C)CCCCC(=O)*; ξThr(3R) = C[C@@H](O)C(N)C(=O)O; dDab = NCC[C@@H](N)C(=O)O; Dab = NCC[C@H](N)C(=O)O
% is scaled to controls: 0 for no effect and ±100 for the full control effect; potency is read from the fitted curve at half-maximal effect.

The subject of this experiment is MCC-26. Briefly: qHTS assay to identify novel small-molecules to repurpose for Merkel cell carcinoma treatment (AID 1296009). Also: nearly all actives have a fitted effect of over 60% in size. As to conditions: MCC and control cell lines, CellTiter-Glo viability, 72 h; series mostly up to 46 µM; activity change, negative = cytotoxicity: at the top concentration. An excerpt:
MCC is a rare and aggressive neuroendocrine skin cancer with limited treatment options. Approximately 80% of MCCs have the Merkel cell polyomavirus (MCPyV) DNA integrated into the host genome (virus-positive: VP-MCC) and viral oncogenes drive oncogenesis. The remaining MCCs are virus-negative (VN-MCC) and are caused by UV mutagenesis. To identify novel treatments for VP-MCC and/or VN-MCC we screened three VP-MCC cell lines (WAGA, MKL-1, MKL-2), three VN-MCC cell lines (MCC-13, MCC-26, UISO), and four immortalized, non-transformed control cell lines (HaCaT, HEK293T, CRL7250, NIH-3T3) against ~2,400 compounds in the NCGC Pharmaceutical Collection (NPC) and ~1,900 compounds in the Mechanism Interrogation PlatE (MiPE). Using cell viability as a readout (CellTiter-Glo assay) we found both overlapping and distinct drugs that can be repurposed for the treatment of VP-MCC and VN-MCC.
A high-throughput screen was conducted in 1536-well white flat bottom plates (Corning) on a Kalypsys robotic system. Cell lines WAGA, MKL-1, MKL-2, MCC-13, MCC-26, UISO, HaCaT, HEK293T, CRL7250, and NIH-3T3 were screened against 2 small molecule annotated drug libraries NPC and MIPE in dose response (8 and 11 pt. respectively) measuring cell viability after 72 hours of incubation. […] A 1,536 pintool (Kalypsys) was used to transfer 23 nL of compound in DMSO to the 1,536-well assay plates. After 72 hr incubation at 37 degree celsius, 2.5 uL of CellTiter-Glo (Promega) was dispensed into each well using a BiorapTR. Plates were incubated at room temperature for 10 min, transferred to a ViewLux (PerkinElmer) and the luminescence was recorded using an exposure time of 2 seconds. Relative luminescence units (RLUs) were normalized to in-plate controls (no cells as a positive (cytotoxicity) control, DMSO as negative control) and the normalized data was processed using NCATS in-house software.
`NC1=N[C@H]2[C@H](CS[C@H]2CCCCC(=O)O)N1`: the “activity change, negative = cytotoxicity” value is 1.91% [at 16.1 µM] (inactive).

Regarding `CC(C)(C)[N+]([O-])=Cc1ccc(S(=O)(=O)O)cc1S(=O)(=O)O`, the “activity change, negative = cytotoxicity” value is 8.49% (inactive).

As to `Cc1ccc(O)c(C(CCN(C(C)C)C(C)C)c2ccccc2)c1` (stereo not given), the “activity change, negative = cytotoxicity” value was -12.2% (inactive).

As for `N#CC(=C(O)c1ccc(Cl)cc1Cl)c1nc2cc(Cl)ccc2c(=O)[nH]1`, the “activity change, negative = cytotoxicity” value was -4.73% (inactive).

`NS(=O)(=O)OC[C@@H]1C[C@@H](n2ccc3c(N[C@H]4CCc5ccccc54)ncnc32)C[C@H]1O`: the Potency is 2.09 µM (active).

As to `CCCCCCCN(CC)CCCC(O)c1ccc(NS(C)(=O)=O)cc1` (stereo not given), the “activity change, negative = cytotoxicity” value is -2.04% (inactive).

Turning to `C[C@@H](NCc1cc2ccccc2[nH]1)c1cccc2ccccc12`, the “activity change, negative = cytotoxicity” value was 5.63% (inactive).

For `C#C[C@]1(O)CC[C@@H]2[C@@H]3CCC4=CC(=O)CC[C@@H]4[C@H]3CC[C@@]21CC`, the “activity change, negative = cytotoxicity” value is -22.2% (inactive).

`O=S(=O)(O)CCSSCCS(=O)(=O)O`: the “activity change, negative = cytotoxicity” value is -6.43% (inactive).

As for `COc1cc2c(cc1OC)[C@@H]1C(=O)c3ccc4c(c3O[C@@H]1CO2)C=CC(C)(C)O4`, the “activity change, negative = cytotoxicity” value was -3.83% (inactive).

As to `CON=C(C(=O)N[C@@H]1C(=O)N2C(C(=O)O)=C(Cn3ccc(=N)n3CCO)CS[C@H]12)c1csc(N)n1`, the “activity change, negative = cytotoxicity” value is 5.55% (inactive).

Consider `C[C@@]12C(=O)OC(=O)[C@@]1(C)C1CCC2O1`, for which the Potency was 6.62 µM (active).

Regarding `O=C(NCc1ccccc1)[C@H](Cc1ccccc1)NC(=O)[C@@H]1O[C@@H]1C(=O)NCCc1ccc(O)cc1`, the “activity change, negative = cytotoxicity” value was -5.53% (inactive).

Consider `CC(=O)O[C@]1(C(C)=O)CC[C@H]2[C@@H]3C=C(C)C4=CC(=O)CC[C@]4(C)[C@@H]3CC[C@@]21C`, for which the “activity change, negative = cytotoxicity” value was -3.65% (inactive).

Regarding `O=C(C=CC=Cc1ccc2c(c1)OCO2)N1CCCCC1`, the “activity change, negative = cytotoxicity” value was -3.48% (inactive).

Turning to `COc1cc2ncnc(Nc3cccc(Br)c3)c2cc1OC`, the “activity change, negative = cytotoxicity” value is -19.6% (inactive).

With `C[N+](C)([O-])CCNc1ccc(NCC[N+](C)(C)[O-])c2c1C(=O)c1c(O)ccc(O)c1C2=O`, the “activity change, negative = cytotoxicity” value is -12.8% (inactive).

As for `CCCCC(=O)O[C@]1(C(=O)CO)[C@@H](C)C[C@H]2[C@@H]3CCC4=CC(=O)C=C[C@]4(C)[C@@]3(F)[C@@H](O)C[C@@]21C`, the “activity change, negative = cytotoxicity” value was -10.1% (inactive).

With `C=C1CCC2[C@](C)(CO)C(O)CC[C@]2(C)C1CC=C1C(=O)OCC1O` (stereo not given in full), the “activity change, negative = cytotoxicity” value is 4.57% [at 92.7 µM] (inactive).

For the compound `CC(=O)[C@]1(O)Cc2c(O)c3c(c(O)c2[C@@H](O[C@H]2C[C@H](N)[C@@H](O)[C@H](C)O2)C1)C(=O)c1ccccc1C3=O`, the Potency is 1.32 µM (active).

For the compound `c1coc(CNc2ncnc3nc[nH]c23)c1`, the “activity change, negative = cytotoxicity” value was 4.42% (inactive).

Turning to `CC(=O)O[C@H]1C[C@@H]2CC[C@H]3[C@H]4C[C@H]([N+]5(C)CCCCC5)[C@@H](OC(C)=O)[C@@]4(C)CC[C@@H]3[C@@]2(C)C[C@H]1[N+]1(C)CCCCC1`, the “activity change, negative = cytotoxicity” value was -1.1% (inactive).

`O=C(O)C(=O)Nc1cccc(C2=NN=N[N]2)c1`: the “activity change, negative = cytotoxicity” value is 1.09% (inactive).

Regarding `CCC(C)CCCCC(=O)N[C@@H](CCN)C(=O)NC(C(=O)N[C@H](CCN)C(=O)N[C@@H]1CCNC(=O)C([C@@H](C)O)NC(=O)[C@@H](CCN)NC(=O)[C@@H](CCN)NC(=O)[C@@H](CC(C)C)NC(=O)[C@H](Cc2ccccc2)NC(=O)[C@H](CCN)NC1=O)[C@@H](C)O` (stereo partly drawn) ({Octanoyl(6-Me)}-[Dab][ξThr(3R)][dDab][dDab][Dab]F[dL][dDab][dDab][ξThr(3R)]; lactam 4-C), the “activity change, negative = cytotoxicity” value is 1.27% (inactive).

As to `CCN(CC)CCNC(=O)c1c(C)[nH]c(C=C2C(=O)Nc3ccc(F)cc32)c1C`, the Potency is 38.2 µM (active).

As to `C[C@H]1O[C@H](O[C@H]2[C@H](O)[C@@H](O)[C@@H](O[C@H]3[C@H](O)[C@@H](O)C(O)O[C@H]3CO)O[C@H]2CO)[C@H](O)[C@@H](O)[C@H]1N[C@H]1C=C(CO)[C@@H](O)[C@H](O)[C@@H]1O` (stereo not given in full), the “activity change, negative = cytotoxicity” value was 2.46% (inactive).

As to `CCN(CC)CCCCNc1ncc2c(n1)N(C)C(=O)N(c1c(Cl)c(OC)cc(OC)c1Cl)C2`, the “activity change, negative = cytotoxicity” value was -2.15% (inactive).

Regarding `Cc1ccc(-n2[nH]c(C)c(N=Nc3cccc(-c4cccc(C(=O)O)c4)c3O)c2=O)cc1C`, the “activity change, negative = cytotoxicity” value is -20.1% (inactive).

`COc1ccc(CCC(=O)c2c(O)cc(O[C@@H]3O[C@H](CO)[C@@H](O)[C@H](O)[C@@H]3O[C@@H]3O[C@@H](C)[C@H](O)[C@@H](O)[C@@H]3O)cc2O)cc1O`: the “activity change, negative = cytotoxicity” value was -12.1% (inactive).

Turning to `O=C(Nc1cccc(Nc2ncc(Br)c(NCCc3cnc[nH]3)n2)c1)N1CCCC1`, the Potency was 11.8 µM (active).

With `CCCCOc1ccc(C(=O)Nc2ccc(F)cc2F)cc1`, the “activity change, negative = cytotoxicity” value is -1.95% (inactive).

For the compound `COc1cc([C@@H]2c3cc4c(cc3[C@@H](O[C@@H]3O[C@@H]5CO[C@@H](c6cccs6)O[C@@H]5[C@H](O)[C@@H]3O)[C@H]3COC(=O)[C@H]23)OCO4)cc(OC)c1O`, the Potency was 2.35 µM (active).

Regarding `C[C@](Cc1c[nH]c2ccccc12)(NC(=O)OC1C2CC3CC(C2)CC1C3)C(=O)NC[C@H](NC(=O)CCC(=O)O)c1ccccc1` (stereo not given in full), the “activity change, negative = cytotoxicity” value is -1.22% (inactive).

In the case of `C[C@@H]1CC[C@@]2(OC1)OC1CC3C4CC=C5CC(O)CCC5(C)C4CCC3(C)C1[C@@H]2C` (stereo not given in full), the “activity change, negative = cytotoxicity” value is -14.2% (inactive).

As to `CCCCCCCCc1ccc(CCC(N)(CO)CO)cc1`, the “activity change, negative = cytotoxicity” value is -2.33% (inactive).

Consider `C[C@@H]1C(=O)O[C@H]2CC34[C@H]5C[C@@H](C(C)(C)C)C36[C@H](OC(=O)[C@@H]6O)O[C@@]4(C(=O)O5)[C@]21O` (stereo not given in full), for which the “activity change, negative = cytotoxicity” value is -2.75% (inactive).

As to `O=C(O)CCCCC(CCSCc1ccccc1)SCc1ccccc1` (stereo not given), the “activity change, negative = cytotoxicity” value is 8.7% (inactive).

In the case of `CN[C@H]1[C@@H](O)[C@@H]2O[C@@H]3O[C@H](C)CC(=O)[C@]3(O)O[C@@H]2[C@@H](NC)[C@H]1O`, the “activity change, negative = cytotoxicity” value is -0.0744% (inactive).

As for `O=C(O)c1ccc(Nc2ncc3c(n2)-c2ccc(Cl)cc2C(c2c(F)cccc2F)=NC3)cc1`, the “activity change, negative = cytotoxicity” value was -13% (inactive).

As to `N#Cc1c(C2CCNCC2)cc(-c2c(O)cccc2OCC2CC2)nc1N`, the “activity change, negative = cytotoxicity” value was -10.4% (inactive).
